Source: PubChem BioAssay (EPA / NIEHS)
The source made the active and inactive calls. Rule for the calls: active = hit-call score of the fitted dose curve at least 0.9, where 1 is the maximum; inactive = score below 0.9.

experiment: ATG_PXRE_CIS: Attagene CIS-FACTORIAL HepG2 Assay for human Pregnane X Receptor Element (PXRE) (AID 2282957); conditions: HepG2 Attagene CIS-FACTORIAL PXRE reporter, mRNA; actives raise or lower the signal
Procedure: ATG_CIS is a cell-based, multiplexed-readout assay that uses HepG2, a human liver cell line, with measurements taken at 24 hours after chemical dosing in a 24-well plate.ATG_PXRE_CIS is one of 52 assay component(s) measured or calculated from the ATG_CIS assay. It is designed to make measurements of mRNA induction, a form of inducible reporter, as detected with fluorescence intensity signals by Reverse transcription polymerase chain reaction (RT-PCR) and Capillary electrophoresis technology.Data from the assay component ATG_PXRE_CIS was analyzed into 1 assay endpoint. This assay endpoint, ATG_PXRE_CIS, was analyzed with bidirectional fitting relative to DMSO as the negative control and baseline of activity. Using a type of inducible reporter, measures of mRNA for gain or loss-of-signal activity can be used to understand the reporter gene at the transcription factor-level as they relate to the gene NR1I2. Furthermore, this assay endpoint can be referred to as a primary readout, because this assay has produced multiple assay endpoints where this one serves a reporter gene function. To generalize the intended target to other relatable targets, this assay endpoint is annotated to the nuclear receptor intended target family, where the subfamily is non-steroidal.
Human liver HepG2 cells are transiently transfected with multiple reporter transcription units (MRTUs) in 6-well plates using FuGene 6 reagent (Roche; 3 ml FuGene/1 mg DNA). The MRTU constructs are regulated by a cis-regulating element (promoter). […] A major difference between the CIS and TRANS system is that in CIS activities of endogenous TFs are measured, whereas the TRANS assay evaluates changes in activities of exogenous, chimeric NR-Gal4 proteins. […] At the end of 24 hour incubation, total RNA was isolated using TriZol reagent (Invitrogen). The isolated RNA is then reverse-transcribed using oligo(dT) primer and Mo-MLV reverse transcriptase (Invitrogen) with DNAse I (Ambion) treatment for 30 min. The one-tenth of the produced cDNA was amplified by PCR using Taq DNA polymerase (Invitrogen) and two reporter sequence-specific primers. The PCR products were fluorescently labeled by primer extension with 6-arboxyfluorescein (6-FAM) 5'-labeled reporter sequence-specific primer (2 min at 95 C, 20 s at 68 C and 10 min at 72 C) and these products were digested with 5U of HpaI (New England Biolabs) for 2h at 37 C. The fragments were purified using Qiaquick PCR columns (Qiagen), analyzed on an ABI 3130xL genetic analyzer (Applied Biosystems) with peak positions identified by using a set of X-rhodamine (ROX)-labeled MapMarker1000 molecular weight standards (BioVentures). The raw capillary electrophoresis data was processed using Attagraph software (Attagene).

AC50, active:
CCOc1nc(F)cc2nc(S(=O)(=O)Nc3c(Cl)cccc3C(=O)OC)nn12 7.46 µM, O=C(/C=C/C=C/c1ccc2c(c1)OCO2)N1CCCCC1 2.37 µM, CC(C)CCCC(C)CC=O (stereo not given) 65.1 µM, CC(CC=O)CCCC(C)(C)O (stereo not given) 41.2 µM, O=C(c1ccccc1)c1ccc(O)c(O)c1O 26.9 µM, C=CC(=O)OCCOC(=O)C=C 26.5 µM, CC(=O)OCC(=O)[C@@]12N=C(C)O[C@@H]1C[C@H]1[C@@H]3CCC4=CC(=O)C=C[C@]4(C)[C@H]3[C@@H](O)C[C@@]12C 17.6 µM, O=C(Nc1ccccc1SSc1ccccc1NC(=O)c1ccccc1)c1ccccc1 4.44 µM, CC(C)(c1cc(Br)c(OCCO)c(Br)c1)c1cc(Br)c(OCCO)c(Br)c1 0.484 µM, Cc1c(C)c([N+](=O)[O-])c(C(C)(C)C)c([N+](=O)[O-])c1C 1.93 µM, COC(=O)c1cc(Cl)ccc1[N+](=O)[O-] 76.1 µM, CCN(CCO)c1cccc(C)c1 27.8 µM, COC(=O)/C=C\C(=O)O 30.7 µM, COc1ccc(-c2coc3cc(O)ccc3c2=O)cc1 11.3 µM, COc1ccc(C(Cl)=C(c2ccc(OC)cc2)c2ccc(OC)cc2)cc1 2.54 µM, CCCCCCC1(C)CCC(=O)O1 (stereo not given) 30.3 µM, CC(=O)c1ccc2c(c1)CCCC2 26.4 µM, CCCCC(CC)COC(=O)c1ccccc1O (stereo not given) 15.3 µM, CCCOC(=O)CCCCC(=O)OCCC 65.4 µM

outcome, inactive:
O=C1CCCN1CCO, O=C1C=CC(=O)O1, CCCCCCCCCCOC(C)=O, CC(C)c1ccc(C=O)cc1, Nc1ccc(N=Nc2ccccc2)c(N)n1, OC1OCCOC1O (stereo not given), COc1ccc2nc(N)sc2c1, CCCCCC/C=C\CCCCCCCC(=O)O, CCOC(=O)c1ccccc1C(=C1C=C(Br)C(=O)C(Br)=C1)c1cc(Br)c(O)c(Br)c1, c1cc(N(CC2CO2)CC2CO2)ccc1OCC1CO1 (stereo not given), Cc1cccc(C(=O)O)c1, CCCCCCCCCCCCCCCC[n+]1ccccc1, O=P(O)(O)Oc1ccccc1, N=c1ccn2c(n1)O[C@H]1[C@H](O)[C@@H](CO)O[C@H]12, CC(=O)[C@@]1(O)CC[C@H]2[C@@H]3C[C@H](C)C4=CC(=O)C=C[C@]4(C)[C@@]3(F)[C@@H](O)C[C@@]21C, Cc1ccc(C(C)(C)C)cc1, Nc1ccc(Cl)cc1Cl, Cc1oncc1C(=O)Nc1ccc(C(F)(F)F)cc1, COC(=O)c1ccccc1OC, O=C1C(N(CO)C(=O)NCO)N(CO)C(=O)N1CO (stereo not given), CN(C)CCCN(C)C
